Laboratory results reported in the supplement of paper PMC10338343.
± gives the standard deviation.

System: MILI (PIWIL2) piRISC loaded with piRNA #1 (26 nt)
Assay: pre-steady-state target cleavage rate (min^-1); guide: piRNA #1 5'p-UGAGGUAGUAGGUUGUAUAGUAUCCA; MIWI and MILI are mouse PIWI proteins and EfPiwi is from a freshwater sponge; tags in brackets are library labels; higher = faster piRNA-guided slicing of the target
Settings: auxiliary factor: 500 nM mouse GTSF1
Summary of the method: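 Three pooled Cleave-'n-Seq trials supplied the data, with k3 capped at 0.0001 min^-1. In each, […] transcribed, DNA-blocked target RNA library and 1 nM active affinity-purified piRISC with one synthetic guide reacted in HEPES–potassium acetate buffer at 33 °C for 0–8 or 0–960 min, with or without 500 nM GTSF1 partner protein. Uncleaved targets were sequenced and normalised to depth and to weakly complementary targets. A burst-and-steady-state fit provided the pre-steady-state cleavage rate.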
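Also: 1 nM active piRISC with 0.1 nM target library at 33 °C single turnover.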

Sequence	pre-steady-state target cleavage rate
GGAGACCUAUGAUAUCUACCUACUACCUGA	< 0.0001
GGAGACCAUACUUUAGAACCUACUACCUCA	0.134 ± 0.013
GGAGACCUAACUAUACUACCUACUACCUGA	0.0917 ± 0.025
GGAGACCUAUCUAUACAACCUACUACCUAA	0.0733 ± 0.0096
GGAGACCUAACUAUACAACCUACUUCCACA	0.0458 ± 0.022
GGAGACCAUACUAUUGUACCUACUACCUCA	0.0647 ± 0.009
GGAGACCUAUGUAUACAACUUACUACCUCA	0.0134 ± 0.0024
GGAGACCUAUGUAUACAACCUACAUACCUCA	0.043 ± 0.0061
GGAGACCUAACUAUACAACCUCCUACCUCA	0.0273 ± 0.011
GGAGACCUAACUAGACAACCUACUACCUCA	0.0997 ± 0.02
GGAGACCUAUCUAUACUACCUAGUACCUCA	0.0113 ± 0.0036
GGAGACCUAUCUAUACAACCAACUACCUCA	0.00522 ± 0.0024
GGAGACCUAACUAUUCAACCUAGUACCUCA	0.0158 ± 0.0076
GGAGACCUAUCUAUAGAUCCUACUACCUCA	0.144 ± 0.017
GGAGACCUAUCUAUACAACCGACUACCUCA	0.0049 ± 0.003
GGAGACCUUAGUAUACAUCCUACUACCUCA	0.126 ± 0.018
GGAGACCUAUGAUUACAACAUACUACCUCA	0.00271 ± 0.0024
GGAGUGGAUACUAUACUUGCUACUACCUCA	0.0633 ± 0.0052
GGAGACCUAACUUUACAACCUACAACCUCA	0.0823 ± 0.027
GGAGACCUAUCUAUACAAGGAACUACCUCA	0.0048 ± 0.002
GGAGACCUAUGAAUACAACCUACUACCGCA	0.00764 ± 0.003
GGAGUGGAUACUUAUCAACCUACUACCUCA	0.149 ± 0.011
GGAGACCAUACUAAACUACCUACUACCUCA	0.142 ± 0.013
GGAGACCUAACUAAACAACGUACUACCUCA	0.00971 ± 0.005
